# High-throughput results (PubChem BioAssay)
# Rows were chosen to be rich in hits. Some 9% of all compounds tested hit in one or more screens of this group.
# HPGD block: qHTS Assay for Inhibitors of HPGD (15-Hydroxyprostaglandin Dehydrogenase); 15-hydroxyprostaglandin dehydrogenase [NAD(+)] (Homo sapiens), P15428; purified HPGD, NADH fluorescence kinetic, PGE2 substrate; Potency, µM, actives largely listed as inhibitors; actives 4.3% (n = 150,000); AID 894, 2007; active = well fitted inhibition curve with a large enough effect, not every such curve was filed as active; inconclusive = small, poorly fitted or top-dose-only effect, or another doubt; inactive = no such curve, though single readings can be large or run the other way
# Target sequence (P15428 whole entry, looked up): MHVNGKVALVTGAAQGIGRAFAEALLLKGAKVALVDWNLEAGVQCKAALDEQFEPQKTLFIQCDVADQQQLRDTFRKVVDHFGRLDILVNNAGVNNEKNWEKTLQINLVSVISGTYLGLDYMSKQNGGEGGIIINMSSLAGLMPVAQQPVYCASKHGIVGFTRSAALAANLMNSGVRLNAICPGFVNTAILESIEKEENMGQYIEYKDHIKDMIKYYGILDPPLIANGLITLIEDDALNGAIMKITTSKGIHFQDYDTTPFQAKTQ
#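 NADH formation kinetics: reaction with 30 uM PGE2 and 1 mM NAD+ (final), 20 nM enzyme, Tris-HCl pH 8 with Tween 20, after 15 min compound preincubation at room temperature. Fluorescence change, last versus first of five reads.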
# HTT ATP protect: qHTS Multiplex Assay to Identify Dual Action Probes in a Cell Model of Huntington: Cytoprotection (ATP); PC12 HTT-Q103 induced, cytoprotection, ATP luminescence, 40 h; AID 1471, 2008; Potency, µM (highest dose often 56.4 µM), usual class: activators; actives 0.14% (n = 230,000); note: nearly all actives have a fitted effect of over 45% in size
#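 Compounds were screened for protection of PC12 cells against cell death after tebufenozide induction (100 nM final) of mutant Huntingtin exon 1 (Q103) fused to GFP.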
# Luc counter: Counterscreen for Luciferase (Kinase-Glo TM) Inhibition. actives 0.28% (n = 200,000). Luciferin 4-monooxygenase (Photuris pensylvanica), Q27757. Potency, µM (highest dose often 38.3 µM), usual class: inhibitors. AID 1379, 2008. Kinase-Glo luciferase, ATP luminescence, 8 min; note: nearly all actives have a fitted effect of over 60% in size
#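 Compounds were added to a substrate mix at pH 7.2 (50 mM imidazole, 10 uM ATP, within the enzyme's linear range), followed by Kinase-Glo detection reagent; luminescence was measured after 8 minutes at ambient temperature.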
# LMNA splice mod: qHTS Assay for Modulators of Lamin A Splicing; HeLa LMNA splicing GFP/RFP minigene ratio, 48 h; Potency, µM (series often up to 46.1 µM), hits mostly inhibitors; actives 0.01% (n = 200,000); active = well fitted inhibition curve with a large enough effect in the signal ratio, with a control signal flat, not every such curve was filed as active; inconclusive = small, poorly fitted or top-dose-only effect, or effect the other way, or a change in a side signal; the % refers to the signal ratio
#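 S3 HeLa stable clones carrying a lamin A-EGFP splicing minigene plus DsRed2 were seeded at 600 cells/well in Opti-MEM with 2% FBS, pin-dosed and incubated 48 h at 37°C. Acumen cytometry (488 nm) gave the GFP/RFP total-intensity ratio.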
# HTT aggregate: qHTS Multiplex Assay to Identify Dual Action Probes in a Cell Model of Huntington: Aggregate Formation (GFP); actives 1.1% (n = 220,000); AID 1688, 2009; Potency, µM (doses to about 46.1 µM), hits mostly inhibitors; PC12 HttQ103-GFP aggregates, Acumen cytometry, 40 h; note: nearly all actives have a fitted effect of over 60% in size
#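 Using laser scanning cytometry, GFP-positive aggregates were counted after lysis of PC12 cells induced with 100 nM tebufenozide to express HTT exon 1 Q103–GFP. Compounds were tested in titration.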
# ALDH1A1 inh: qHTS Assay for Inhibitors of Aldehyde Dehydrogenase 1 (ALDH1A1); Purified ALDH1A1, NADH fluorescence, propionaldehyde substrate; Potency, µM (top dose mostly 75.3 µM), usual class: inhibitors; actives 7.3% (n = 220,000); AID 1030, 2008; active = well fitted inhibition curve with a large enough effect, not every such curve was filed as active; inconclusive = small, poorly fitted or top-dose-only effect, or another doubt; inactive = no such curve, though single readings can be large or run the other way
# A number is an active result; n = inactive; u = inconclusive; x = no result given; [ ] = remark or other dose. Unless noted, calls come from the whole dose curve; as a rule, active = well fitted curve in the direction sought with a large enough effect; inconclusive = small, poorly fitted or top-dose-only effect, or another doubt; inactive = no such curve, though single readings can be large; an effect the other way counts as inactive or inconclusive.
SMILES,HPGD block,HTT ATP protect,Luc counter,LMNA splice mod,HTT aggregate,ALDH1A1 inh
Cc1ccc(NS(=O)(=O)c2ccc(CCC(=O)NCc3cccnc3)cc2)cc1,x,n,n,n,n,8.9µM
Cc1cc(O)c(/C=N/Nc2ccc(Cl)cc2)c(=O)o1,n,n,n,n,n,n
CCC1CCC2(CC1)NC(CO)(CO)CO2 (stereo not given),n,n,n,n,n[9.22 µM],n
Clc1ccc(OCc2nc(-c3ccncc3)no2)c(Cl)c1,13µM,n,n,u,n,n
COc1cc(/C=N/N2C(=O)CSC2=S)cc(Br)c1O,x,n,n,n,n,u
COc1ccc(C/C(C)=N/NC(=S)Nc2ccccc2)cc1,n,n[10 µM],n,n,n,22µM
COc1ccc(Cc2nnc(SCC(=O)NCc3ccco3)o2)cc1,20µM,n[10 µM],n,n,n,u
COc1ccc2[nH]cc(CC(N)C(=O)O)c2c1 (stereo not given),n,n,n,x,x,n
Cc1oc(-c2ccc3ccccc3c2)nc1CN(C)C(C)c1ccncn1 (stereo not given),x,n[10 µM],n,x,n[9.22 µM],15µM
COc1cc(C(=O)Oc2ccccc2/C=N/NC(=O)c2ccc(Cl)cc2)cc(OC)c1OC,n,n[10 µM],n,u,2.8µM,n
Cc1ccc(C(=O)/C=C/NCc2ccc(F)cc2)cc1,n,n[10 µM],n,n,n,14µM
CCN(CC)c1ccc(N)cc1,n,n,x,x,x,3.16µM
COc1nc(NCCN2CCOCC2)nc(Nc2ccccc2)n1,n,n[0.074 µM],n,n,n,n
COc1ccc(NC(=O)c2sc(=S)[nH]c2N)cc1,28.2µM,n,n,n,n,10µM
COc1ccc(N(CC(=O)NC2CCCC2)C(=O)c2ccc(N3CCCCC3)nc2)cc1,n,n,n,n,n,n
O=C(NCc1ccco1)C12CN(Cc3ccccc3)CC1C(c1ccc([N+](=O)[O-])cc1)=NO2 (stereo not given),n,n,n,n,n,3.98µM
Cc1cccc(OC(C)c2ccnc3nc(/N=C/N(C)C)nn23)c1 (stereo not given),n,n,n,n,n,u
COc1ccc(Nc2ncnc3sc(-c4ccccc4)cc23)cc1,u,n,n,n,u,u
CCC(=O)N1CCc2cc(S(=O)(=O)NC(Cc3ccccc3)C(=O)NC3CCCCC3)ccc21 (stereo not given),n,x,n,n,n,n
Cc1nnc(NC(=O)c2sc3ccccc3c2Cl)s1,n,n[10 µM],n,n,n,n
COCc1nnc(NC(=O)CSc2ccccc2)s1,n,n,n,n,n,n
COc1ccc(-c2n[nH]c(C)c2-c2cnn(-c3ccccc3)c2)c(O)c1C,n,n,n,u,n,n
CN1CCN(C(=O)c2ccc(C(C)(C)C)cc2)CC1,11µM,n,n,n,n,n
Cc1cc(N=Cc2c(O)ccc3cc(Br)ccc23)no1,10µM,x,n,u,n,1.8µM
Cc1ccnc(NC(c2ccccc2O)c2oc(CO)cc(=O)c2O)c1 (stereo not given),x,n,n,x,n,13µM
SMILES,HPGD block,HTT ATP protect,Luc counter,LMNA splice mod,HTT aggregate,ALDH1A1 inh
CCC(=O)N1c2ccccc2CC1C(=O)NCCc1ccc(SC)cc1 (stereo not given),x,x,x,n,x,x
CC1(C)CC(=O)C(N=Nc2ccc(OC(F)F)cc2)=C(O)C1,x,n[10 µM],n,n,n,1.41µM
O=C(CNC(=O)c1ccccc1Cl)N/N=C/c1ccc([N+](=O)[O-])s1,n,n[10 µM],n,u,11µM,n
CN(C)c1nnnn1Cc1ccc(Cl)cc1Cl,x,n,n,n,n,n
S=C(NCc1ccco1)Nc1cccc(Cl)c1,11µM,n[10 µM],n,u,n,u
CCCc1cc(C(=O)NNC(=S)Nc2cccc(C)c2)cs1,u,n[10 µM],n,u,n,10µM
CCCN1CCc2c(sc(NC(=S)NC(=O)c3ccccc3)c2C#N)C1,x,n,n,u,n,7.9µM
Cc1ccccc1C(=O)NC(=S)Nc1sc2c(c1C#N)CCCC2,n,n[10 µM],n,u,n,6.31µM
COc1ccc(Cc2nnc(NC(=O)c3cccc([N+](=O)[O-])c3)s2)cc1,n,n[10 µM],n,u,n,n
Cc1ccc(N2C(=O)c3ccccc3C2C(=O)c2cc(C)ccc2O)cc1 (stereo not given),n,n[10 µM],n,u,n,u
COc1cccc(CN(C)C(=O)c2ccc(S(=O)(=O)N3CCCC3)cc2)c1OC,n,n[10 µM],n,u,n,11µM
COc1ccc(CCN2C(=O)CC(N3CCOCC3)C2=O)cc1 (stereo not given),n,1.26µM,n,n,n,n
CCOC(=O)C1=NNC2C(=O)N(C3CCCCC3)C(=O)C12 (stereo not given),n,n,n,n,n,12.6µM
CCCN(Cc1cc(=O)[nH]c2ccccc12)C(=O)CC,x,n[10 µM],x,x,n[9.22 µM],u
Cc1cc(-c2ccccc2)nc(Oc2ccc(C(C)(C)C)cc2)c1S(C)(=O)=O,n,n,n,u,n,n
CCN1C(=O)c2cccc3c(NC(=O)c4ccc(S(=O)(=O)N5CCOCC5)cc4)ccc1c23,n,n[10 µM],n,u,n,2µM
CCn1c(SCC(=O)N=Nc2c(O)[nH]c3ccccc23)nnc1-c1ccc(C(C)(C)C)cc1,n,n[10 µM],n,n,n,n
Cc1csc(NC(=O)c2nc(-c3ccccc3)n(-c3ccccc3)n2)n1,n,n,n,u,n,14µM
COc1cc(C(=O)N/N=C(\C)Cc2ccccc2)cc(OC)c1OC,n,n[10 µM],n,u,n,20µM
CN(C)S(=O)(=O)N(CC(=O)NCCSCc1ccc(Cl)cc1)c1ccccc1,x,n[10 µM],x,x,n[9.22 µM],n
CCC(=O)n1nc(-c2ccco2)nc1N,n,n,n,n,n,u
O=[N+]([O-])c1cc(Cc2cc([N+](=O)[O-])c3cccnc3c2O)c(O)c2ncccc12,n,n[10 µM],n[7.66 µM],x,x,u
CN(C)S(=O)(=O)c1ccc(C(=O)OCC(=O)NCc2ccco2)cc1,x,n,n,n,n,15µM
CC(C)(CC(=O)O)CC(=O)Nc1ccc(Oc2ccc(C(C)(C)C)cc2)nc1,x,n[10 µM],x,x,n[9.22 µM],8.9µM
CCC(=O)Nc1ccccc1C(=O)OCc1ccc(C(=O)c2ccccc2)cc1,14µM,n,n,n,u,u
C=C(C)C1CC=C(C)/C(=N/NC(=O)c2ccc(NC(=O)c3cccc(C)c3)cc2)C1 (stereo not given),n,n,n,n,n,n
O=C(COc1ccc(Cl)cc1Cl)NC(=O)N1CCCCC1,16µM,n,n,n,u,n
O=[N+]([O-])c1cc(S(=O)(=O)NCCN2CCOCC2)ccc1Sc1nnnn1-c1ccccc1,n,n[10 µM],n,u,4.5µM,14µM
CSc1ccc(/C=C(/NC(=O)c2ccc(C)cc2)C(=O)Nc2cccc(C)c2)cc1,n,n[10 µM],n,n,n,n
